# Data as given in PubChem BioAssay (Tox21).
# Values joined by “and” are separate entries in the source; they are usually repeats but may differ in a detail not shown here. Equal values may be shown once. Results filed as inconclusive are left out. A call without a number means that no potency is given here. A number with no mark means an inactive call. Active and inactive are the calls of the source. The call rests on the fitted dose curve; in most records, active means well fitted curve in the direction sought with a large enough effect in the repeat runs; inconclusive means weak or mixed curves; inactive means no such curve, though single readings can be large; an effect the other way counts as inactive or inconclusive.
# Tests used:
# [1] = molecular target: Cytochrome P450 2C9 (Homo sapiens) (UniProt P11712); experiment: Cytochrome P450 Family 2 Subfamily C Member 9 (CYP2C9) small molecule antagonists: luciferase reporter qHTS assay (AID 1671198); on activity change, negative = inhibition: series mostly up to about 120 µM
# Method in brief: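 Enzyme-substrate mix preincubated with compound 10 min at room temperature; reaction started with NADPH regeneration solution, 1 h 37C. Luminescent luciferin product read after 20 min detection reagent.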
# [2] = molecular target: Cytochrome P450 1A2 (Homo sapiens) (UniProt P05177); experiment: Cytochrome P450 Family 1 Subfamily A Member 2 (CYP1A2) small molecule antagonists: luciferase reporter qHTS assay (AID 1671199); on activity change, negative = inhibition: series mostly up to about 120 µM
# Method in brief: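 P450-Glo CYP1A2, 1536-well qHTS: enzyme/proluciferin substrate + cpd (DMSO), 10 min RT; NADPH regen, 1 h RT; detection reagent, 20 min; luminescence, RLU.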
# [3] = molecular target: Voltage-gated inwardly rectifying potassium channel KCNH2 (Homo sapiens) (UniProt Q12809); experiment: Human Ether-a-go-go-Related Gene (hERG) channel small molecule antagonists: fluorescence cell-based qHTS assay (AID 1671200);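 on activity change, negative = inhibition: hERG-expressing U2OS cells given a thallium stimulus after FluxOR II dye loading; series mostly up to about 77 µM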
# Method in brief: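 Thallium served as the potassium surrogate; its influx into dye-loaded U2OS cells carrying the channel was measured by fluorescence over 2 min.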
# [4] = molecular target: Cytochrome P450 3A4 (Homo sapiens) (UniProt P08684); experiment: Cytochrome P450 Family 3 Subfamily A Member 4 (CYP3A4) small molecule antagonists: luciferase reporter qHTS assay (AID 1671201); on activity change, negative = inhibition: series mostly up to about 120 µM
# Method in brief: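 Relative luminescence units after 20 min with luciferin detection reagent served as read-out. Beforehand, CYP3A4 turned over a proluciferin substrate for 1 h at room temperature with NADPH regeneration, following 10 min compound preincubation.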
# Further: nearly all actives have a fitted effect of over 50% in size.
# Potency means the concentration at half of the fitted maximal effect.
# Chain of Cytochrome P450 2C9 (Homo sapiens) (P11712 whole entry, looked up): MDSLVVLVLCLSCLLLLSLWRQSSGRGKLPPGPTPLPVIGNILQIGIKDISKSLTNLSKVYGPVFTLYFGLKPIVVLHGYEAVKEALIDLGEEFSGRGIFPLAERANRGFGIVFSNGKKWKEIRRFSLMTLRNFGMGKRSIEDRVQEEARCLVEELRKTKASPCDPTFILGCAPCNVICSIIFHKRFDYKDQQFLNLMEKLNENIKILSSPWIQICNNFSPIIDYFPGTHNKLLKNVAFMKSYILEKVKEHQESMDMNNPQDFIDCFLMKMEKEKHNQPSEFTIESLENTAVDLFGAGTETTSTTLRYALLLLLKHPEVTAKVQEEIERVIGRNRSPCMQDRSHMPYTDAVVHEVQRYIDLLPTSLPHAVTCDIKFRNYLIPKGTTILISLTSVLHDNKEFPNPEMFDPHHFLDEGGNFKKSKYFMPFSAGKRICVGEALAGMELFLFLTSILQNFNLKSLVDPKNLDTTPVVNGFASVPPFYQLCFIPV
# Chain of Voltage-gated inwardly rectifying potassium channel KCNH2 (Homo sapiens) (Q12809 whole entry, looked up): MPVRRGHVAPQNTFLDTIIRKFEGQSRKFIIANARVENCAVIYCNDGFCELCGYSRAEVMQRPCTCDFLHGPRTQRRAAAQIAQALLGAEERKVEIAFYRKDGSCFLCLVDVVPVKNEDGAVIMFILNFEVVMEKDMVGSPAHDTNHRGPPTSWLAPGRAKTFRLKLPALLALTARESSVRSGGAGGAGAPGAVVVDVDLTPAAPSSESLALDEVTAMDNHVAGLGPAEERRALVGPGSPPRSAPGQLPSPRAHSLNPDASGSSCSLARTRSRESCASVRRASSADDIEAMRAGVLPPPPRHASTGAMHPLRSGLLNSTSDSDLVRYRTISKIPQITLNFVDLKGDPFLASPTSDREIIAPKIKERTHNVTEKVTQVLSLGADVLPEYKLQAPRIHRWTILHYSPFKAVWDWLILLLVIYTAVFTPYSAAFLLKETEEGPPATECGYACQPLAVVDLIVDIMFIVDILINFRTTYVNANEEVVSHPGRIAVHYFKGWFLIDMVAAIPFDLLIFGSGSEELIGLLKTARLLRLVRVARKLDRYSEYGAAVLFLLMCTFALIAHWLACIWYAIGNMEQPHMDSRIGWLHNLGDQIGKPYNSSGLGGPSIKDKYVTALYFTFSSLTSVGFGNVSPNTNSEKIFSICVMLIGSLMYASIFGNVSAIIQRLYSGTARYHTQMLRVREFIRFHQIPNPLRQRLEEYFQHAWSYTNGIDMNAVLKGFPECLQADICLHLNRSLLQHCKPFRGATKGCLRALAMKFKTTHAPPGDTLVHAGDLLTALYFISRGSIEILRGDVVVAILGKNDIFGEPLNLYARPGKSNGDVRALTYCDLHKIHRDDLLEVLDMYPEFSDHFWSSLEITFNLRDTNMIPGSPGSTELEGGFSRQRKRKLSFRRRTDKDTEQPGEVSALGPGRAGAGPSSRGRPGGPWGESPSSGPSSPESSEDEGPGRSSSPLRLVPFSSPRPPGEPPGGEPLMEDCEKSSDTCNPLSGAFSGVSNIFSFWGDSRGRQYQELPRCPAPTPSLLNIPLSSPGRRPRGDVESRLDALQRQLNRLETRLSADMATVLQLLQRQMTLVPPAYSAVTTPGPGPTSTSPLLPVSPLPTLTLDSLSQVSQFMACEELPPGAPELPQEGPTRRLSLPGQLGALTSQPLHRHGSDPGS
# Chain of Cytochrome P450 3A4 (Homo sapiens) (P08684 whole entry, looked up): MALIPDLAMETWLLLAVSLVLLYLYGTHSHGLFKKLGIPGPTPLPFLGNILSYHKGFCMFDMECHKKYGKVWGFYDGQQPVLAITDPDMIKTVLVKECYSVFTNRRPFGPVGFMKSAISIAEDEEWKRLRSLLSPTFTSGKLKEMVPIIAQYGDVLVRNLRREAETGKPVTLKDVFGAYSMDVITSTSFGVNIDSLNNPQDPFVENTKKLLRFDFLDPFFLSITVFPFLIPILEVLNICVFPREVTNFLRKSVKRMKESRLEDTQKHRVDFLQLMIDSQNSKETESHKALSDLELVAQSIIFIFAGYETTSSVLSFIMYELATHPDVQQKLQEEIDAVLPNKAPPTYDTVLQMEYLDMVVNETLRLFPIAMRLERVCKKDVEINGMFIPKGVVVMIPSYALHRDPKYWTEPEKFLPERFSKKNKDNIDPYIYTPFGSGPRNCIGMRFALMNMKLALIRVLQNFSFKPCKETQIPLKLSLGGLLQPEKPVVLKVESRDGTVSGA
# Chain of Cytochrome P450 1A2 (Homo sapiens) (P05177 whole entry, looked up): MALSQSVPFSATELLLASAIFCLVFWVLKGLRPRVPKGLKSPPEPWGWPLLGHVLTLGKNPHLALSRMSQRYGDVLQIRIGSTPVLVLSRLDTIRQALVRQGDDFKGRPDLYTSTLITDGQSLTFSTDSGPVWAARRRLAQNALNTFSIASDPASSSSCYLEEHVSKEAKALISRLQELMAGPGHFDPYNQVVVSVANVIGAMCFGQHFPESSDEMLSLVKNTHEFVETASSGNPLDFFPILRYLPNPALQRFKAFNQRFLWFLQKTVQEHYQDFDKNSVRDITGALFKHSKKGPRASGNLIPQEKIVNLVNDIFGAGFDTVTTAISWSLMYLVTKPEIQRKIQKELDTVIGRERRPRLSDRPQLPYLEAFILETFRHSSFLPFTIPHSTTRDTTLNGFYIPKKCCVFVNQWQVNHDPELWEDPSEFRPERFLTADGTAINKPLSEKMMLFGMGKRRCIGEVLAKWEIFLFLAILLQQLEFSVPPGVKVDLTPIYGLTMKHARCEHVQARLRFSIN
structure (smiles),measurement,setting,value
CC(CCc1ccccc1)NCC(O)c1ccc(O)c(C(N)=O)c1 (stereo not given),Potency,[1],inactive
same,Potency,[2],inactive
same,Potency,[3],19.5 µM (active)
same,Potency,[4],inactive
OC1CCC(C2CCCCC2)CC1 (stereo not given),Potency,[2],35.6 µM (active)
same,Potency,[3],inactive
O=[N+]([O-])c1ccc(F)c(Cl)c1,Potency,[3],inactive
same,Potency,[4],inactive
Cc1c(F)c(N2CCNC(C)C2)cc2c1c(=O)c(C(=O)O)cn2C1CC1 (stereo not given),Potency,[1],inactive
same,Potency,[2],inactive
same,Potency,[3],inactive
same,Potency,[4],inactive
O=c1[nH]c2ccccc2n1CCCN1CCN(C(c2ccccc2)c2ccccc2)CC1,Potency,[1],17.4 µM (active)
same,Potency,[2],inactive
same,Potency,[4],inactive
O=C(O)c1cc(N=Nc2ccc([N+](=O)[O-])cc2)ccc1O,Potency,[1],34.9 µM (active)
same,Potency,[3],inactive
CCO[Si](OCC)(OCC)OCC,Potency,[1],inactive
same,Potency,[3],inactive
same,Potency,[4],inactive
CCOC(=O)NNc1ccc(N(CC)CC(C)O)nn1 (stereo not given),Potency,[1],inactive
same,Potency,[2],inactive
same,Potency,[4],inactive
O=C(O)CN(CCN(CC(=O)O)CC(=O)O)CC(=O)O,"activity change, negative = inhibition",[3],-1.4% [at 2.72 µM]
Cc1cc(=O)oc2cc(O)cc(O)c12,Potency,[2],25.3 µM (active)
same,Potency,[3],inactive
same,Potency,[4],20.1 µM (active)
COc1ccc(-c2coc3cc(O)ccc3c2=O)cc1,Potency,[1],0.252 µM (active)
same,Potency,[2],12.6 µM (active)
same,Potency,[3],inactive
same,Potency,[4],inactive
CCCCCCOC(=O)C(C)CC (stereo not given),Potency,[1],inactive
same,Potency,[2],inactive
same,Potency,[3],inactive
same,Potency,[4],inactive
NC[C@H]1O[C@H](O[C@H]2[C@H](O[C@@H]3O[C@H](CO)[C@@H](O)[C@H]3O)C(O)[C@H](N)C[C@@H]2N)[C@H](N)[C@@H](O)[C@@H]1O (stereo not given in full),"activity change, negative = inhibition",[1],2.46% [at 10.5 µM]
same,"activity change, negative = inhibition",[3],-0.219% [at 6.97 µM]
CCCCCCCCCCCCCC[N+](C)(C)C,Potency,[1],inactive
same,Potency,[2],inactive
same,Potency,[3],13.3 µM (active) and 19.5 µM (active) and 21.3 µM (active)
same,Potency,[4],inactive
Nc1nc2c(ncn2COCCO)c(=O)[nH]1,Potency,[1],inactive
same,Potency,[2],inactive
same,Potency,[4],inactive
Cc1ccc(C(C)C)cc2c(C)ccc1-2,Potency,[3],inactive
CC(C)CCCCCOC(=O)CCS,Potency,[2],39.9 µM (active)
same,Potency,[3],inactive
same,Potency,[4],inactive
CC(C)(C)C1CCC(=O)CC1,Potency,[1],inactive
same,Potency,[3],inactive
